This is part of a sample that, as a whole, favours compounds with a hit. Of some 83,000 tested, about 20% had one in any assay.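 Testing used 96-well plates and a 48-hour single-concentration exposure. Example: -40 means 40% of the starting cells died.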 Unmarked numbers belong to inactive results. Calls of active or inactive are those of the source.

In this assay the test system is KM12 colon. Briefly: NCI-60 one-dose screen, 48 h (100 = growth as untreated, 0 = no growth, -100 = all killed). The settings on record: 10 µM unless noted. The protocol: Growth inhibition of the KM12 human tumor cell line is measured as a screen for anti-cancer activity. Cells are grown in 96 well plates and exposed to the test compound for 48 hours. Compounds are tested at a single concentration, which is 10^-5 M for most compounds. The reported endpoint is percent growth (GI% or GIPRCNT), where numbers from 0 - 100% represent growth inhibition, and numbers from -100% - 0 represent cell death. For example, a value of 40 represents 60% growth inhibition. A value of 0 means no net growth occurred over the course of the experiment. A value of -40 indicates 40% of cells at the beginning of the experiment died by the end of the experiment. A value of -100 means all cells are dead at the end of the experiment.
NCI-60 Human Tumor Cell Lines Screen was performed using the standard one-dose NCI protocol, which is described in more detail at https://dtp.cancer.gov/discovery_development/nci-60/default.htm.
Compounds with GIPRCNT values below 10 were considered active. Activity score was based on GIPRCNT using the following formula: […]
Score is 0 for GIPRCNT values of 100 or above, 50 for GIPRCNT values of 0, and 100 for GIPRCNT values of -100.
Turning to `O=C(CN1CCN(c2cc3c(cc2F)c(=O)c(C(=O)N/N=C/c2ccccc2)cn3C2CC2)CC1)N/N=C\c1ccccc1`, the growth was 71.1%. As to `COc1ccc(C/C(C)=C(\c2ccc(Cl)cc2)c2ccc(OCCN3CCCCCC3)cc2)cc1`, the growth was 73.9%.

Take `CCCCCCCCCCCCCCCCNCCC[C@@H](C)[C@H]1CC[C@H]2[C@@H]3[C@H](OCCCN)C[C@@H]4C[C@H](OCCCN)CC[C@]4(C)[C@H]3C[C@H](OCCCN)[C@]12C`: the growth was -24.3% (active). Under `CCC(c1ccccc1)C(CC)c1ccc(O)c(O)c1` (stereo not given) stands 90.9%; under `CC(=O)CC(C)(C)c1ccc(Cl)cc1`, 108%. For `COc1cccc(-c2cn3c(ccc4ccccc43)n2)c1` the value was 34.6%; for `COc1ccc(-c2c3c(nc4n[nH]c(-c5ccc(Cl)cc5)c24)-c2ccccc2C(=O)C3=O)cc1`, -20.6% (active); for `CC(C)Oc1nc2c(c(=O)n(C)c(=O)n2C)n1C`, 105%. For `CCCCCCCCCCCCS(=O)CC(C)O` (stereo not given) the value was 116%; for `C=C1CC[C@@H]2[C@](C)(COC(C)=O)[C@H](OC(C)=O)CC[C@@]2(C)[C@@H]1CC(NCc1ccc(F)cc1)C1=CCOC1=O` (stereo not given in full), 46.5%. Consider `COc1cc2c(cc1O)CCc1cc(O)cc(OC)c1-2`, for which the growth is 97.4%. Under `CCOC(=O)c1c2c(n3ccc(NC(=O)CCN(CC)CC)cc13)C(=O)c1ncccc1C2=O` stands 63.5%; under `C(=N\Nc1ccccn1)/c1ccccn1`, 29.6%; under `c1ccc(-c2nc(N3CCOCC3)c3c4c(sc3n2)CCCCC4)nc1`, 64.7%. For `O=c1c2cccc3c(Nc4c(F)cccc4F)ccc(c32)c2nc3ccccc3n12` the value was 78.9%; for `CN(C)c1ccc(/C=C\C2=[N+](C)c3ccccc3C2(C)C)cc1`, -21.1% (active). `CNCc1cccc2c1OCCOCCOCCN(C)S(=O)(=O)c1ccc(cc1)-c1cnc(N)c(n1)C(=O)N2`: the growth was 43.6%. As for `CCCCCCCCCCCCCCCCCCNC(=O)[C@H]1CSC(c2ccc(OC)c(F)c2)N1` (stereo not given in full), the growth is -50.2% (active). Take `C=CCSc1nnc(-c2ccc(C(C)(C)C)cc2)n1-c1cccc(C(F)(F)F)c1`: the growth was 27.1%. For `COc1ccc(-c2cc(/C=C3\C(=O)Nc4ccc(Cl)cc43)[nH]n2)cc1`, the growth is 43.8%. As for `CC1=N/C(=C\c2cccc(Br)c2)C(=O)O1`, the growth was 106%. For the compound `CC/C=C\C[C@H](O)C/C=C1/C(=O)C=C[C@@H]1C/C=C\CCCC(=O)NC(C)C`, the growth is -43.5% (active).

For `CCN(C(=O)CN1CCN(c2cc3c(cc2F)c(=O)c(C(=O)O)cn3C2CC2)CC1)c1nc(-c2ccc(OC)cc2)cs1`, the growth was 52.9%. Under `CCN(CC)CCCC(C)NCCCNc1cccc2cccnc12` (stereo not given) stands 102%; under `C=C1CCC2C3(C)COC(c4ccc(OC)cc4Br)OC3CCC2(C)C1/C=C/C1=CCOC1=O` (stereo not given), 83.4%. For `O=C1C=CC(Nc2ccccc2[N+](=O)[O-])C1Nc1ccccc1[N+](=O)[O-]` (stereo not given) the value was 58.3%; for `CCCCCCCCCCCCCC1=NCCN1CCO`, 56.7%; for `CC1(C)CC(=O)C(c2c(-c3ccccc3)[nH]c3[nH]c(=S)[nH]c(=O)c23)=C(O)C1`, 118%.

With `COc1ccc(/C=C/C(=O)c2ccc(NC(=O)c3cc4cc5ccccc5nc4s3)cc2)cc1OC`, the growth is 76.3%. `COc1ccc(C(=O)/C=C/c2c[n+](=O)c3ccc(F)cc3n2[O-])cc1`: the growth is 113%.

Turning to `C#Cc1nc2ccccc2c(=O)[nH]1`, the growth was -65.7% (active). For `CS(=O)CCCCCN=C=S` (stereo not given) the value was -12.6% (active); for `COc1ccc(CN(c2ccc(C)cc2)C2OC(=O)c3ccccc32)cc1OC` (stereo not given), 102%.

In the case of `O=C(COc1cccc(/C=C2/Oc3ccccc3C2=O)c1)Nc1nccs1`, the growth is 4.37% (active). Under `CCOc1ccc(Nc2nc(-c3c(C)nc4ncccn34)cs2)cc1` stands 6.58% (active); under `O=[N+]([O-])c1cccc(C2CC(c3ccccc3)=Nc3ccccc3S2)c1` (stereo not given), 35.7%; under `CC(C)CC(CC1=CCC2CC1C2(C)C)C1=C(O)C(C)(C)C(=O)C(C)(C)C1=O` (stereo not given), 9.6% (active). Under `COc1ccc(/C=C/C(=O)c2c(O)c(C)c(O)c3c2OC2=CC(O)=C(C(C)=O)C(=O)[C@]23C)cc1` stands -4.07% (active); under `COc1cccc(-c2nc3sccn3c2-c2ccnc(NCCCNS(=O)(=O)c3ccc(Cl)cc3)c2)c1`, 43.5%.

For `O=C1O[C@H]([C@H](O)CO)C(O)=C1O`, the growth was 103%.
